# 14-3-3 Bad inh – disrupts binding of bovine 14-3-3 zeta to phospho-Bad peptide; 220,000 tested, 0.71% active; TR-FRET 14-3-3zeta/Dy647-pBad peptide displacement, 1 h; P63103; AID 781; inhibition, % at 21.7 µM;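 active = inhibition above about 70%, limit read from the data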;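 note: 0% = full 14-3-3 plus peptide FRET controls and 100% = background without 14-3-3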
# Target sequence (P63103 whole entry, looked up): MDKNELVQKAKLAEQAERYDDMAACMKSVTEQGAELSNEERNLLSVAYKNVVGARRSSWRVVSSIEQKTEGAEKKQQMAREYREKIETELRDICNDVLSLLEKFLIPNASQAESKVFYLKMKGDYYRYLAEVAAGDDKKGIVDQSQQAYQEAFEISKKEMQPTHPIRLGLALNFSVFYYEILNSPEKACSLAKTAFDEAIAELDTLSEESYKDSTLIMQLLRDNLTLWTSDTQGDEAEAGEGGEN
# eIF4E-4G inh – blocks eIF4E binding to eIF4G | AID 782 | TR-FRET eIF4E-eIF4GI(517-606) binding, 2 h | 220,000 tested, 0.37% active | inhibition, % at 21.7 µM | P63073+Q04637;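 active = inhibition above about 30%, limit read from the data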;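 note: 0% = full FRET control wells and 100% = background wells lacking eIF4GI fragment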
# Mcl1 Noxa PPI – disrupts binding of human Mcl-1 to Noxa peptide; Q07820; TR-FRET Mcl-1/Noxa peptide binding, 2 h; inhibition, % at 21.7 µM; 220,000 tested, 1.5% active;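 active = compounds that cut the protein-peptide binding signal by more than 50% relative to plate controls in a single-dose test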;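 note: His-tagged Mcl-1 with rhodamine Noxa BH3 peptide and terbium anti-His antibody; 0% = Mcl-1 plus Noxa peptide wells and 100% = peptide-only wells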
# Target sequence (Q07820 whole entry, looked up): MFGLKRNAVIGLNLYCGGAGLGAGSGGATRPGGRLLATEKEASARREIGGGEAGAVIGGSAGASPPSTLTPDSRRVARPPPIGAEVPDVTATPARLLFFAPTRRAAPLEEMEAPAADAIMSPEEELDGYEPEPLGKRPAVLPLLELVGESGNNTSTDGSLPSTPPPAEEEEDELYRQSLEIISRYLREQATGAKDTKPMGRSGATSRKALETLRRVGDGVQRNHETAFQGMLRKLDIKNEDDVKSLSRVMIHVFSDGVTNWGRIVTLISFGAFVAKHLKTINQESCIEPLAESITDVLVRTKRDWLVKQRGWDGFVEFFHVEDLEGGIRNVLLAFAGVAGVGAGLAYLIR
# Mcl-1 Bim block – inhibitors of Bim-Mcl-1 interaction, human; Q07820; Bead-based flow cytometry, Bim peptide-Mcl-1 binding; inhibition, % at 10 µM; 190,000 tested, 0.1% active; AID 1009; in the data active = inhibition above about 40%;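 note: 0% = no compound tracer wells and 100% = peptide blocker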
# Mcl1 Bid PPI – Mcl-1/Bid interaction inhibition | TR-FRET Mcl-1/Bid-Dy647 peptide binding, 1536-well | inhibition, % at 21.7 µM | 220,000 tested, 0.97% active | AID 1021;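 active = compounds that cut the binding signal by more than half at the single screening dose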;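 note: His-tagged Mcl-1 with europium anti-His antibody binding Bid BH3 peptide; 0% = Mcl-1 plus peptide wells and 100% = peptide-only wells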
# Pf gamet viab – inhibitors of late stage P. falciparum gametocyte viability. inhibition, % at 10.9 µM. P. falciparum stage V gametocytes, ATP luminescence, 24 h. 150,000 tested, 0.065% active;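 active = inhibition above the mean plus 3 SD of compounds within the control limits, set per campaign, cut at about 38% in these data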;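 note: 0% = DMSO wells and 100% = medium only without gametocytes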
# * = called active by the depositor; x = not tested or not shown; [ ] = dose if it differs, or a comment. Only some compounds are listed: those with a hit (about 2.7% of all), similar ones and a draw of the others.
SMILES,14-3-3 Bad inh,eIF4E-4G inh,Mcl1 Noxa PPI,Mcl-1 Bim block,Mcl1 Bid PPI,Pf gamet viab
C#CCOCCOCCOCCNc1nc(N2CCN(C(=O)[C@H]([C@@H](C)CC)n3cc([C@@H](N)CO)nn3)CC2)nc(N2CCN(C(=O)[C@H](Cc3ccc(O)cc3)n3cc([C@@H](N)CC(C)C)nn3)CC2)n1,51.8,7.0,45.0,-8.0,63.4*,13.0
C=C(C)Cn1c(C)cc(C)c(S(=O)(=O)c2cccc(C)c2)c1=O,-4.8,-1.3,10.8,-1.0,7.7,9.4
O=[N+]([O-])c1cccc(-c2nc3ccc([N+](=O)[O-])cc3[nH]2)c1,10.2,7.1,58.1*,2.0,10.1,0.5
COC(=O)c1ccc(CSc2nnc(NCc3ccccc3)s2)o1,-9.8,-9.6,2.6,-3.0,-8.0,22.3
COc1ccc(C2=NN(c3nc(-c4ccccc4)c(CC(=O)O)s3)C(c3ccco3)C2)cc1 (configuration not stated),-21.9,2.5,85.1*,0.0,-125.2,-23.1
CCCCC(c1nnnn1Cc1ccco1)N1CCN(C(=O)c2ccco2)CC1 (configuration not stated),84.6*,19.2,17.3,0.0,1.9,x
COc1ccc2c(c1)c(=O)oc1cc3oc(C)c(C)c3cc12,10.2,5.7,55.8*,-4.0,66.7*,x
Brc1c(NC2=NCCN2)ccc2nccnc12,-0.1,3.0,58.8*,0.0,2.4,x
COc1ccc(C)cc1NC(=O)c1c([N+](=O)[O-])cnn1C,x,x,x,x,x,14.8
Cc1ccc(-c2nnn(CC(=O)N(c3ccccc3)C(C(=O)NCC3CCCO3)c3cccs3)n2)o1 (configuration not stated),-3.9,4.5,0.2,-1.0,-3.7,-12.2
Cc1csc(Sc2ccc([N+](=O)[O-])cc2C(=O)OCC(=O)NC2CCCC(C)C2C)n1 (configuration not stated),0.5,-13.8,-11.0,0.0,-29.2,x
N/C(=N\OC(=O)COc1ccc2ccccc2c1)c1cccnc1,2.0,3.4,2.5,-6.0,60.9*,5.1
CN(C)c1ccc(/C=N/NC(=O)c2nnn(-c3nonc3N)c2COc2ccc(F)cc2)cc1,7.9,22.9,59.3*,x,-40.3,16.9
Cc1ccc(NC(=O)c2ncc(Cl)c(Cl)c2Cl)cc1C,-2.7,-2.3,-25.7,-1.0,-6.2,3.5
COc1ccc(OC)c(NC(=O)c2nc(-c3ccccc3)oc2C)c1,-1.8,-1.6,19.6,0.0,-14.9,9.7
Clc1ccc(-c2nnc(Sc3nc4ccccc4o3)c3ccccc23)cc1,1.7,-0.9,-2.1,0.0,-17.4,3.8
O=c1cc(-c2ccc(O)c(O)c2)oc2cc(O)cc(O)c12,21.6,2.5,66.2*,x,-65.0,4.2
Cc1ccc(C(C)C)c(OCc2n[nH]c(=S)o2)c1,-28.3,-3.0,-11.2,1.0,-42.6,-0.1
Cc1ccc(S(=O)(=O)n2cnc3cc([N+](=O)[O-])ccc32)cc1C,70.6*,2.4,18.6,-1.0,22.9,-19.6
Cc1cc(C)c2c(=O)n(CC(=O)N3CCC(Cc4ccccc4)CC3)sc2n1,-9.6,6.3,58.6*,-8.0,-23.5,x
Cc1cccc(CN2CCSc3sccc3C2=O)c1,0.8,3.1,14.7,-3.0,-34.4,14.1
CN(C)c1cccc(NC(=O)C2(C)CC2(Cl)Cl)c1 (configuration not stated),-4.7,-1.5,39.3,84.0*,-68.3,11.6
COc1cccc(NC(=O)C2C3C=CC(O3)C2C(=O)NCc2cccnc2)c1 (configuration not stated),6.0,1.5,2.9,0.0,4.4,-7.9
CC1=NOC(=O)/C1=C\c1ccc(-c2ccc(Br)cc2)o1,26.0,11.5,65.8*,-3.0,40.4,x
CN1CCN(c2cc(-c3ccccc3)nc3cc(-c4ccc(F)cc4)nn23)CC1,-10.7,2.0,52.5*,0.0,6.1,-2.2
SMILES,14-3-3 Bad inh,eIF4E-4G inh,Mcl1 Noxa PPI,Mcl-1 Bim block,Mcl1 Bid PPI,Pf gamet viab
Cc1ccc(-c2ccnc3nc(-n4cccc4)nn23)o1,-7.7,-0.3,11.9,0.0,-0.7,-6.4
CC1=NOC(=O)/C1=C\c1ccc(-c2cc(Cl)ccc2Cl)o1,16.3,-12.1,53.3*,-3.0,40.6,-0.1
Cc1ccc(C(C)C)c(OCCN(C)C)c1,22.0,3.8,24.5,-7.0,59.5*,x
COc1ccc(N=c2oc3ccc(OC)cc3cc2-c2nc3ccccc3[nH]2)cc1,65.5,0.7,11.8,-2.0,50.2,x
C/C(=N\O)c1cc(Cl)ccc1O,-9.0,91.6*,5.4,x,-10.8,-4.3
Oc1ccc(/C=N/Nc2cc(N3CCCC3)nc(N3CCCC3)n2)cc1O,-19.3,17.8,65.4*,15.0,-68.9,-28.0
CCCN(CC(=O)Nc1ccc(C(N)=O)cc1)CC(=O)Nc1ccc(Cl)cc1Cl,0.9,2.5,7.1,-3.0,-36.8,-28.3
COC(=O)c1ccc(CSc2nc(-c3ccccc3)cs2)o1,-11.0,2.7,79.8*,-2.0,-3.6,-6.1
CCOC(=O)c1sc(NC(=O)C2C3C=CC(C3)C2C(=O)O)nc1C (configuration not stated),-0.9,-10.5,-11.4,-1.0,-58.4,x
COC(=O)c1cc(COc2ccc3c(c2)oc(=O)c2ccccc23)c(C)o1,8.8,-25.9,20.8,-3.0,20.5,22.2
Cc1cccc2c(C(=O)Nc3ccc(Br)cc3)cc(-c3ccccn3)nc12,-8.6,-4.3,-0.2,-1.0,-30.4,-6.1
COc1ccccc1-c1ccc(/C=C2/C=C(C)OC2=O)o1,11.4,-0.4,2.1,-2.0,-3.6,x
NCC(c1ccccc1)c1c[nH]c2ccccc12 (configuration not stated),-10.2,1.9,6.6,47.0*,-34.3,-0.1
COc1ccc(C[C@H]2CN3C(=NC[C@H]3C)N2CCNC(=O)c2ccc(C)c(Br)c2)cc1,-4.0,-0.5,7.3,-4.0,-8.6,16.9
C=CCn1c(=NC(=O)c2ccc(S(=O)(=O)N3CCc4ccccc4C3)cc2)sc2cc(S(N)(=O)=O)ccc21,30.1,7.9,-145.8,-6.0,45.8,-17.5
CCCCCCSC1=C(C#N)C(c2ccc(O)cc2)CC(=O)N1 (configuration not stated),-11.1,-7.4,10.9,1.0,-35.3,x
Cc1cc(C)c(C)c(S(=O)(=O)NCCCN2CCOCC2)c1C,86.3*,5.0,9.5,0.0,-0.8,2.8
Cc1nn(Cc2ccccc2)c(C)c1NC(=O)CSc1nc(-c2ccccc2)nc2c1cnn2-c1ccccc1,30.1,-33.2,27.8,0.0,79.7*,-4.5
CC(C)CC(=O)NC(=S)Nc1ccc(S(=O)(=O)Nc2nccs2)cc1,-20.4,-3.9,8.7,-3.0,-63.9,0.7
COc1ccc(N2CCN(c3cnc4ccccc4n3)CC2)cc1,45.9,8.4,59.0*,3.0,-15.9,-6.7
Cc1ccc(C)c(N2CCN(C(=O)c3ccc4nc(-c5ccco5)c(-c5ccco5)nc4c3)CC2)c1,3.4,1.6,0.3,2.0,-3.6,5.5
CC(C)[C@H](NC(=O)c1ccco1)C(=O)OCc1cc(=O)n2c(n1)sc1ccccc12,29.7,28.6,59.6*,-1.0,-30.0,-17.9
O=C(CSc1ccccc1F)NC(=O)NCc1ccco1,-21.3,5.5,51.6*,0.0,-26.9,-33.1
COc1cccc(CC(NC(C)=O)C(=O)NC2CCN(c3c(Cc4ccccc4)c(C)nc4ncnn34)CC2)c1 (configuration not stated),1.1,-0.2,4.6,-1.0,-3.0,x
COc1cccc(/C=N/Nc2nn3cnnc3c3ccccc23)c1O,-8.9,-2.5,52.8*,16.0,-72.6,x

# Compound activity from PubChem.
